These results are taken from ChEMBL document CHEMBL3988442, “University of Dundee, Small-Polar-MMV Screening Library” (2021).

Each structure is given as a SMILES string. The whole screen tested about 48,000 compounds, of which about 13,000 (27%) showed an effect of 50% or more. The list shows a part of the results.

This assay relates to Wolbachia pipientis. The experiment in a line: Anti-Wolbachia Cell-Based Screen. On the set-up: scale not given: in the data most compounds retested in dose-response had high values. The assay is classed as functional. Conditions: 5 µM.
For the molecule `CN(CCNC(=O)Nc1ccn(C)n1)Cc1ccc(F)cc1`, the “Percent Effect” value is given as 87.45%.
The figure for `COCCn1c2c(ccc1=O)CC(NCc1cccnc1OC)CC2.O=C(O)C(F)(F)F.O=C(O)C(F)(F)F` (stereo unspecified) is 97.75%.
The result for `O=C1CCc2cc(S(=O)(=O)NCc3cc4n(n3)CCNC4)ccc2N1` reads -63.18%.
For the molecule `COc1ccc(CNC(=O)NC2CCC(O)CC2)c(C(F)(F)F)c1` (stereo unspecified), the “Percent Effect” value was 20.35%.
With `Cc1cnn(CCC(=O)N2CCCN(c3ccccc3C#N)CC2)c1`, the “Percent Effect” value is listed as 106.5%.
Turning to `CCC(CC)(CNC(=O)OC(C)(C)C)NC(=O)C1CCCO1` (stereo unspecified), the “Percent Effect” value stood at -2.751%.
As for `O=C(c1ccoc1)N1CCC2(CC1)C(=O)Nc1ccccc12`, the “Percent Effect” value is 5.078%.
As for `CCOCC(=O)N1CCOCC2(CCN(c3ncccn3)C2)C1.O=C(O)C(F)(F)F` (stereo unspecified), the “Percent Effect” value amounted to 115.1%.
With `CC1CCCCN1C(=O)Cn1cc(I)cn1` (stereo unspecified), the “Percent Effect” value is given as 11.08%.
In the case of `CCN(CC)S(=O)(=O)CCNC(=O)N(C)C(C)c1ccccn1` (stereo unspecified), the “Percent Effect” value was -1.522%.
With `O=C1CCc2cc(C(=O)NCc3ccc(-n4cncn4)nc3)ccc2N1`, the “Percent Effect” value is -4.762%.
As for `CN(C(=O)C(c1c(F)cccc1Cl)N(C)C)c1nccs1` (stereo unspecified), the “Percent Effect” value was 2.736%.
As to `CCS(=O)(=O)N1CCN(CCn2cccn2)c2nc(C)ccc2C1.O=C(O)C(F)(F)F`, the “Percent Effect” value came to 99.61%.
Consider `COc1c(CNC(c2nccn2C)C(C)C)c(C)nn1C` (stereo unspecified), for which the “Percent Effect” value was -4.434%.
The figure for `COCCN1CC(Nc2nc(C(C)C)nc3c2cnn3C)CC1=O` (stereo unspecified) is 0.2406%.
The figure for `CCn1cc(-c2cc(C(F)(F)F)n(CCCN)n2)cn1` is 69.39%; for `COCCN1C(=O)[C@H]2CC[C@@H]1CN(C(=O)COc1ccc(F)c(Cl)c1)C2` it is 1.148%; for `Cc1[nH]c(-c2ccccc2)nc1C(=O)N1CCC2(CCCO2)CC1` it is -0.5796%.
As for `CCC(Nc1nnnn1-c1ccccc1)C(=O)NC1CCSCC1` (stereo unspecified), the “Percent Effect” value is listed as 2.585%.
The result for `Cc1nc(CN2C(=O)COC3(CCN(Cc4ccco4)CC3)C2C)cs1.O=C(O)C(F)(F)F` (stereo unspecified) reads -6.139%.
Consider `CC(C)c1nccn1-c1cccc(C2CCCN(S(=O)(=O)N(C)C)C2)n1` (stereo unspecified), for which the “Percent Effect” value is recorded as 123.6%.
In the case of `COC(=O)NCC(=O)N1CCCCC1c1nc2cc(F)ccc2[nH]1` (stereo unspecified), the “Percent Effect” value is listed as -29.13%.
The result for `COCCNC(=O)CN1CCN(c2nc3cc(C)ccc3o2)CC1` reads -13.48%; that for `CCS(=O)(=O)N1CCC(C(=O)NC(Cc2ccsc2)c2nccs2)CC1` (stereo unspecified), 102.7%.
Turning to `CCCNC(=O)CN1CCC(C(=O)Nc2cnn(CC)c2)CC1`, the “Percent Effect” value is recorded as 2.919%.
The result for `Cc1cccc(CNCc2c(C)nn(C)c2N2CCOCC2)n1` reads -8.764%; that for `Cc1ccc(CN2CCCC(c3nnc(CN4CCCC4)n3C)C2)s1` (stereo unspecified), 10.41%.
The result for `CC(C)N(C)C(=O)Cn1ncc(N(C)CCc2ccccc2)cc1=O` reads -17.71%; that for `Cc1ccccc1OCCCC(=O)N(C)CCC#N`, 8.227%.
For `CN(C)[C@H]1CCN(c2ccnc(C(=O)NCc3ccco3)c2)C1`, the “Percent Effect” value is recorded as -12.58%.
As for `CC(C)Cn1ccnc1CNC(=O)NC(C)c1nccs1` (stereo unspecified), the “Percent Effect” value is listed as -12.96%.
Regarding `CC(=O)c1ccc(C(=O)N2CCC(c3cc(O)nc(C)n3)CC2)s1`, the “Percent Effect” value was -1.622%.
Turning to `Cc1cc2n(n1)CC(CNC1CCN(c3ccccn3)CC1)CN2` (stereo unspecified), the “Percent Effect” value was 4.836%.
Take `Cc1c(C(=O)N2CC(C)(C)C2(C)C)nnn1-c1cccc2cnccc12`: the “Percent Effect” value was -4.075%.
`Cc1ccccc1C(=O)CN1C(=O)c2ccccc2CS1(=O)=O`: the “Percent Effect” value was -19.77%.
With `COc1c(C2CCCN2C(=O)c2cccnc2N(C)C)c(C)nn1C` (stereo unspecified), the “Percent Effect” value is on record as 107.7%.
With `Cc1ncc(CN2CCc3c(nc(-c4ccccn4)[nH]c3=O)C2)n1C`, the “Percent Effect” value is 100.8%.
The figure for `O=c1[nH]c(-c2ccccn2)nc2c1CCN(Cc1cccc(O)c1)C2` is 110.8%; for `Cc1nc(C2CCNCC2)cc(N(C)CCc2cn[nH]c2)n1` it is -7.954%.
Regarding `CSCCC(NC(=O)c1ccc2ccccc2n1)C(=O)N(C)C` (stereo unspecified), the “Percent Effect” value was -7.928%.
Take `CC(NCc1ccc(OCC(N)=O)cc1)c1ccc(Cl)c(Cl)c1.Cl` (stereo unspecified): the “Percent Effect” value is on record as 11.22%.
The result for `CC(C)COCC(C)NC(=O)NCc1cccc(-n2cncn2)c1` (stereo unspecified) reads 11.71%; that for `O=C(Cc1ccc(Br)cc1)N1CC(S(=O)(=O)C2CCCCC2)C1`, -12.58%.
For the molecule `CCN(CC)C(=O)C1CCCN1C(=O)c1cccc(-n2cnnn2)c1` (stereo unspecified), the “Percent Effect” value is listed as 98.96%.
`Cc1nn(C)c2nc(N(C)CC3CCN(CC(C)C)C3)sc12` (stereo unspecified): the “Percent Effect” value is on record as -16.91%.
`CC(C)Cc1cc(CNC(=O)c2ccccc2C2CCNC2)no1` (stereo unspecified): the “Percent Effect” value is listed as 0.6659%.
The result for `CCOC(=O)C(C)NC(=O)N1CCN(c2nc3ccccc3n2C)CC1` (stereo unspecified) reads 155.3%; that for `O=C(O)C(F)(F)F.O=C(O)C(F)(F)F.c1cnc(N2C[C@H]3CCN(CCN4CCCC4)C[C@H]3C2)cn1`, 87.36%; that for `CCOc1ccccc1N(C)Cc1nccn1C`, -5.564%.
On to `COc1cccc(CC2CCCN2CCCO)c1` (stereo unspecified), for which the “Percent Effect” value is reported as 13.01%.
Turning to `O=C(O)c1cccnc1CN1CCCCC1CCc1ccccn1` (stereo unspecified), the “Percent Effect” value was determined as 108.5%.
For `Cn1ccc(CN2CCC(CC(=O)N3CCCC3)CC2)cc1=O`, the “Percent Effect” value was determined as 63.9%.
As to `O=C(Nc1ccc(Cl)cn1)C1CCCN(CCc2ccccn2)C1` (stereo unspecified), the “Percent Effect” value stood at 0.2896%.
The result for `CC(c1nncn1C)n1cc(-c2cc(CN3CCCC3)cs2)nn1` (stereo unspecified) reads 2.3%; that for `O=C1CC(c2ccc(F)cc2)Cc2[nH]c(=O)c(C(=O)O)cc21` (stereo unspecified), -7.153%; that for `COc1cccc(Nc2nc(N3CCCC3)nc3c2CNCC3)c1.Cl`, 154.5%.
Take `CN(C)CCN1C(=O)CCC12CCCN(C(=O)c1cccnc1)CC2.O=C(O)C(F)(F)F.O=C(O)C(F)(F)F` (stereo unspecified): the “Percent Effect” value amounted to 104.4%.
As to `CC(C(=O)N1CCOCC1)S(=O)(=O)Cc1noc(C(C)(C)C)n1` (stereo unspecified), the “Percent Effect” value was -4.281%.
With `O=C(NS(=O)(=O)c1cccc(C(F)(F)F)c1)c1cscn1`, the “Percent Effect” value is given as 5.239%.
As to `CC(=O)Nc1nc(C(=O)N2CCCC2c2ccccc2C)cs1` (stereo unspecified), the “Percent Effect” value was -3.064%.
The result for `CNC(=O)C(NC(=O)c1nccn2ccnc12)c1ccc(F)c(F)c1` (stereo unspecified) reads 7.625%.
With `CS(=O)(=O)c1ccc(OCCNCc2ccc(F)cc2)cc1`, the “Percent Effect” value turned out to be -11.24%.
The figure for `O=C(c1nc(Cc2c[nH]c3ccccc23)no1)N1CCCC1` is 91.24%.
With `COc1c(CNCc2ccccc2Cn2cccn2)c(C)nn1C`, the “Percent Effect” value was 10.98%.
For the molecule `Cc1cnn(CC2CN(Cc3nc(C4CC4)no3)CCO2)c1` (stereo unspecified), the “Percent Effect” value is 115.6%.
For the molecule `CCN(CC)S(=O)(=O)c1ccc(OC)c(NC(=O)CSC)c1`, the “Percent Effect” value is -7.74%.
For `O=C(NCCn1nc(-n2cncn2)ccc1=O)c1ccccc1Br`, the “Percent Effect” value is reported as 41.16%.
For the molecule `O=S(=O)(NCCc1nnc2ccccn12)c1cccnc1`, the “Percent Effect” value was -2.198%.
The figure for `CCOCc1ccc(NC(=O)C(C)C)cc1` is 2.83%.
The result for `COCCN1C(=O)CC[C@]12CC[C@@H](NCc1nccs1)CC2.O=C(O)C(F)(F)F` reads -1.329%.
Turning to `CN(C)C(=O)NC[C@@H]1OC[C@H]2CN(Cc3cccc(F)c3)CC[C@H]21.O=C(O)C(F)(F)F`, the “Percent Effect” value is listed as -1.144%.
The result for `CCc1ccc(CN2CCC(CNC(=O)c3ccc(C)nc3)C2)nc1` (stereo unspecified) reads 20.32%; that for `CO[C@@H]1CC[C@@H](N(C)C(=O)c2cn3cc(C)ccc3n2)[C@H]1O`, 56.83%.
Consider `O=C(c1cncc(N2CCC(O)(CO)CC2)n1)N1CCCC1`, for which the “Percent Effect” value was -6.183%.
As to `Oc1cc(CN2CCC(O)(Cn3ccnc3)CC2)nc2c(Cl)cccc12`, the “Percent Effect” value was determined as -8.472%.
Consider `CCc1cnc(CN2C(=O)CC3(CCSC3)C2=O)o1` (stereo unspecified), for which the “Percent Effect” value is -1.105%.
The result for `O=C(NCC1CCOCC1)c1cc(-c2ccncc2)c2cnccc2n1` reads 108.8%; that for `COc1ccc(CNC2CCc3ncnn3C2)cc1OCCCC#N` (stereo unspecified), 100.9%; that for `FC(F)(F)c1ccc2[nH]c([C@H]3CCNC3)nc2c1`, -0.9457%.
With `COc1ccccc1CN1C[C@@H](F)[C@@H](OCc2nc3ncccc3[nH]2)C1`, the “Percent Effect” value was -5.339%.
Turning to `Cn1cc(CN2CCC[C@]3(C(=O)O)CN(c4ncccn4)C[C@@H]3C2)cn1.O=C(O)C(F)(F)F`, the “Percent Effect” value amounted to 8.279%.
The result for `COc1ccc(CC(=O)NCCNS(=O)(=O)c2ccc(C)cc2)cc1` reads 90.25%; that for `O=C(O)C(F)(F)F.O=C(O)C(F)(F)F.c1cncc(-c2ncnc3c2CCN(Cc2cccs2)CC3)c1`, 89.28%.
`CC(C)Cn1cc(NC(=O)c2cccc(N(C)C)c2)cn1`: the “Percent Effect” value is -6.196%.
With `COCCNc1ccc(CC2CCCN(Cc3c[nH]cn3)C2)nn1` (stereo unspecified), the “Percent Effect” value is listed as 98.89%.
The result for `O=C(c1ccsc1)N1C[C@H]2CN(Cc3cccc(F)c3)C(=O)[C@H]2C1` reads -13.46%; that for `Cc1ccc(Br)c(S(=O)(=O)NCc2cnn(C)c2)c1`, -6.157%; that for `CC(C)C(=O)N1CCCC(c2cc(C(F)F)n3ncnc3n2)C1.Cl` (stereo unspecified), -4.51%.
Take `COc1ncc(-c2ccc(C(N)=O)cc2)c(OC)n1`: the “Percent Effect” value is reported as 99.76%.
As for `O=C1N(c2cccc(Cl)c2)Cc2nc(=O)[nH]n21`, the “Percent Effect” value is -8.298%.
On to `COc1ccc(C(=O)N2CCN(C(=O)CCCc3cn[nH]c3)CC2)cc1`, for which the “Percent Effect” value is -2.583%.
The figure for `CC(C)Cc1nc(CN2CCC(N3CCN(C)C3=O)CC2)no1` is -0.1019%; for `CCNC(=O)NC[C@H]1COCc2nc3cc(OC)ccc3n21` it is 0.3029%; for `Cc1cnc2n1CCN(C)C21CCN(CC2CC2)CC1.O=C(O)C(F)(F)F.O=C(O)C(F)(F)F.O=C(O)C(F)(F)F` it is 2.342%.
The figure for `Cc1cc(S(=O)(=O)NCC(C)(C)N)c(F)cc1F.Cl` is 106.9%.
For the molecule `Cc1cn[nH]c1C1COCCN1C(=O)c1cc(F)ccc1F` (stereo unspecified), the “Percent Effect” value was found to be 95.39%.
In the case of `O=C(c1cc(=O)[nH][nH]1)N1CCCC2(CCC(=O)N(C3CCCC3)C2)C1` (stereo unspecified), the “Percent Effect” value is reported as -4.852%.
For `Cc1c(Br)cccc1C(=O)NCC1CCCNC1.Cl` (stereo unspecified), the “Percent Effect” value is 0.4435%.
Consider `CCc1nc(Cn2nc(COC)oc2=O)cs1`, for which the “Percent Effect” value was determined as 8.463%.
As for `O=c1ccc(-n2ccnc2)nn1CCNS(=O)(=O)c1ccc(F)c(Cl)c1`, the “Percent Effect” value is 15.65%.
On to `Cc1ncc(S(=O)(=O)Nc2ccnn2C(C)C)[nH]1`, for which the “Percent Effect” value is reported as -21.74%.
